Results filed as inconclusive are left out. Values without a mark were called inactive. Calls of active or inactive are those of the source. Calls follow the shape of the dose curve; as a rule, active = well fitted curve in the direction sought with a large enough effect; inconclusive = small, poorly fitted or top-dose-only effect, or another doubt; inactive = no such curve, though single readings can be large or run the other way.

Chain of Microtubule-associated protein tau (Homo sapiens) (P10636 561-689 P618L limits assumed): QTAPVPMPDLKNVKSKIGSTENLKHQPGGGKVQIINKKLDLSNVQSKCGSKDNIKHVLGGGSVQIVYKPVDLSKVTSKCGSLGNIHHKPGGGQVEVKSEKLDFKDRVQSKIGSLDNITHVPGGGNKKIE

In the experiment the target is Microtubule-associated protein tau (Homo sapiens) (UniProt P10636). The experiment can be described thus: Confirmation Concentration-Response Assay for Inhibitors of Tau Fibril Formation, Fluorescence Polarization. The note with it: recombinant tau K18 P301L (four-repeat tau fragment) heparin fibrillization, Alexa594 FP; series mostly up to 57.1 µM; activity change, negative = inhibition: at the top concentration. The source says:
NIH Molecular Libraries Probe Production Network [MLPCN] NIH Chemical Genomics Center [NCGC] MLPCN Grant: X01 MH083262-01 Assay Provider: Carlo Ballatore, University of Pennsylvania NCGC Assay Overview: The microtubule-associated protein tau is an abundant protein in the axons of neurons that stabilizes microtubules. With its ability to modulate microtubule dynamics, tau contributes directly or indirectly, to key structural and regulatory cellular functions. Particularly important is the influence tau exerts on axonal transport, which allows signaling molecules, trophic factors and other essential cellular constituents to travel along the axons. Under pathological conditions, tau becomes sequestered into insoluble aggregates called neurofibrillary tangles. This phenomenon is believed to have pathological consequences by promoting axonal transport deficits that ultimately lead to synaptic dysfunction and neuronal loss. To identify inhibitors of tau aggregation, a heparin-induced tau fibril formation assay was used that employed a recombinantly expressed fragment of tau, K18 (Q242-E372), bearing a P301L mutation (Gustke et al. 1994; Hong et al. 1998). […] Gustke, N., B. Trinczek, et al. (1994). "Domains of tau protein and interactions with microtubules." Biochemistry 33(32): 9511-22. Hong, M., V. Zhukareva, et al. (1998). "Mutation-specific functional impairments in distinct tau isoforms of hereditary FTDP-17." Science 282(5395): 1914-7. Li, W. and V. M. Lee (2006). "Characterization of two VQIXXK motifs for tau fibrillization in vitro." Biochemistry 45(51): 15692-701. von Bergen, M., S. Barghorn, et al. (2001). "Mutations of tau protein in frontotemporal dementia promote aggregation of paired helical filaments by enhancing local beta-structure." J Biol Chem 276(51): 48165-74.
For screening, 2 uL/well human K18 P301L (15 uM unlabeled and 0.24 uM Alexa 594-labeled tau final concentrations) in reagent buffer (100 mM sodium acetate pH 7) was dispensed into black solid 1536-well plates (Grenier) using a solenoid-based dispenser. Following transfer of 23 nL compound or DMSO vehicle by a pin tool, 2 uL/well heparin (20 uM final concentration) in reagent buffer was added and the plate centrifuged 15 s at 1000 RPM. Plates were incubated 6 hr at 37 C and then 1 uL/well ThT (30 uM final concentration) was added. After a 1 hr ambient incubation, the plates were read by an Envision (Perkin Elmer) to monitor Alexa 594 FP (555 nm excitation and 632 nm emission). Keywords: NIH Roadmap, MLPCN, MLI, MLSMR, NCGC, qHTS, tau, tauopathies, Alzheimer's disease, fibril, neurodegeneration, aggregation
In general terms: In fluorescence polarisation assays a small probe gives low polarisation when free and higher when bound to something large.
For the molecule `COc1ccc(OC)c(NC(=O)c2c(NCc3cccs3)sc3c2CCCC3)c1`, the “activity change, negative = inhibition” value is 10.3%. On the same count and under the same terms, for `O=C(NCc1cccnc1)C1CCN(S(=O)(=O)c2cccs2)CC1` the value was -5.75% [at 100 µM]; for `COc1ccc2c(c1)c(CC(=O)N1CCOCC1)c(C)n2C(=O)c1ccc(Cl)cc1`, -2.9% [at 100 µM]; for `COC(=O)C1CCc2sc(NC(=O)Cc3ccccc3)c(C(=O)Nc3ccc(Cl)cc3)c21` (stereo not given), 2.38%. On to `CCOC(=O)c1nn(-c2cccc(C(F)(F)F)c2)c(=O)c2c(N)scc12`, for which the “activity change, negative = inhibition” value was -12.7%. Regarding `CN1CCc2sc(NC(=O)Cc3ccccc3)c(C(=O)Nc3ccc(Cl)cc3)c2C1`, the “activity change, negative = inhibition” value was 23%. On to `Nc1ccc(-c2ccc3ccccc3n2)cc1`, for which the “activity change, negative = inhibition” value was -5.65% [at 100 µM]. On to `CCOC(=O)c1nn(-c2ccc(C)c(C)c2)c(=O)c2c(N)scc12`, for which the “activity change, negative = inhibition” value was -29.4%.

On to `Cc1sc(N)c2c(=O)n(-c3ccccc3)ncc12`, for which the “activity change, negative = inhibition” value was -17.1%. Still for that read-out and setting: for `S=C1Cc2ccccc2N1` the value was -9.54%; for `Cn1cc(Cl)c(C(=O)Nc2cccc(Cl)c2Cl)n1`, -4.85% [at 100 µM]; for `O=C(Nc1nnc(S(=O)(=O)Nc2ccccc2)s1)C1CCCCC1`, -5.85% [at 100 µM]. Turning to `O=C(O)CN1C(=O)/C(=C/c2ccc(-c3cccc(Cl)c3)o2)SC1=S`, the “activity change, negative = inhibition” value is -8.8% [at 100 µM]. On the same count and under the same terms, next, `O=C(Cc1ccccc1)Nc1sc2c(c1C(=O)Nc1ccc(Cl)cc1)CCOC2`: -15.8%; `CCOC(=O)c1nn(-c2ccccc2F)c(=O)c2c(N)scc12`: -12.8%; `COC(=O)C1CCc2sc(N)c(C(=O)OCc3ccccc3)c21` (stereo not given): -11.9%. On the same count and under the same terms, for `CCOC(=O)c1nn(-c2ccccc2)c(=O)c2c(N)sc(C)c12` the value was -12.8%; for `O=C(Nc1cccc(-c2nc3ccccc3o2)c1)c1cc([N+](=O)[O-])ccc1N1CCOCC1`, -3.1% [at 100 µM]; for `COc1cccc(/C=C2/SC(=S)N(CC(=O)Nc3nnc(C)s3)C2=O)c1`, -24.6%. Still for that read-out and setting: next, `NC[C@@H](O)c1ccc(O)c(O)c1`: -5.2% [at 100 µM]. `CCN(CC)S(=O)(=O)c1cccc(NC(=O)Nc2cccc(C(F)(F)F)c2)c1`: the Potency is 2.82 µM (active). As to `COc1cc(/C=N/N=C2/NC(=O)C(CC(=O)O)S2)ccc1OCc1ccc(Cl)cc1` (stereo not given), the “activity change, negative = inhibition” value was -7.85% [at 100 µM]. As for `Cc1ccc(NC(=O)N2CCN(c3ccccn3)CC2)cc1`, the “activity change, negative = inhibition” value was -9.65% [at 100 µM]. In the case of `Cc1ccc(NC(=O)c2c(NC(=O)Cc3ccccc3)sc3c2CCCC3)cc1`, the “activity change, negative = inhibition” value is -10.5%. On the same count and under the same terms, for `O=C(CSc1nc2scc(-c3ccco3)c2c(=O)n1-c1ccccc1)N1CCOCC1` the value was -7.95%; for `COc1ccc(NC(=O)C2CCN(S(=O)(=O)c3c(C)noc3/C=C/c3cccs3)CC2)cc1Cl`, -9.5% [at 100 µM]; for `Cc1[nH]c(=O)c(C#N)cc1-c1ccncc1`, -0.55% [at 100 µM]. As for `CN(c1ccccc1)S(=O)(=O)c1nnc(NC(=O)COc2ccccc2)s1`, the “activity change, negative = inhibition” value is -3.1% [at 100 µM]. Consider `O=S(=O)(c1ccc(NC(=S)N/N=C/c2ccc(N3CCOCC3)cc2)cc1)N1CCOCC1`, for which the “activity change, negative = inhibition” value is -4.1% [at 100 µM]. With `COc1c(Cl)cccc1NC(=O)c1c(NC(=O)Cc2ccccc2)sc2c1CCCC2`, the “activity change, negative = inhibition” value was 4.04%. Same read-out and setting: next, `CCOC(=O)c1nn(-c2ccccc2)c(=O)c(C#N)c1C`: -3.79%; `CCN(c1ccccc1)S(=O)(=O)c1nnc(NC(=O)C(C)(C)C)s1`: -5.3% [at 100 µM]; `Cn1sc(NC(=O)c2ccccc2)nc1=O`: -3.96%. With `CCOC(=O)c1c(N)sc2c1CN(C)CC2`, the “activity change, negative = inhibition” value was -13.2%. Still for that read-out and setting: next, `COc1ccc2oc(-c3ccc(NC(=O)c4ccc(N5CCOCC5)c([N+](=O)[O-])c4)cc3)nc2c1`: -2.5% [at 100 µM].

As to `Cc1ccc(SCc2cc(=O)n(C)[nH]2)cc1`, the “activity change, negative = inhibition” value was -3.6% [at 100 µM]. For the molecule `N#Cc1cccc(NC(=O)c2ccc3c(c2)N(Cc2cccc(Cl)c2)C(=O)c2ccccc2S3(=O)=O)c1`, the “activity change, negative = inhibition” value is -0.9% [at 100 µM]. On the same count and under the same terms, next, `COC(=O)CSc1nc2ccc(NC(=O)CSc3nnnn3Cc3ccccc3)cc2s1`: -9.6% [at 100 µM]; `Cc1ccc(N(C)S(=O)(=O)c2nnc(NC(=O)C3CCCCC3)s2)cc1`: -6% [at 100 µM]. As for `Nc1scc2c(C(=O)O)nn(-c3ccccc3)c(=O)c12`, the Potency was 7.08 µM (active).

Values taken from PubChem BioAssay AID1559 (National Center for Advancing Translational Sciences (NCATS), 2009).
